Screening data (PubChem BioAssay)
The full list was thinned out, with hits kept by preference.
BL2 CD40 inh = CD40 pathway inhibition in BL2 cells; inhibition, % at 10 µM; BL2 NF-kB luciferase reporter, CD40L-induced, 4 h; AID 1053188; 83,000 compounds, 0.94% hits;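 active = mean inhibition of at least 50% with a set share of replicates also reaching that level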
Hits are given with their value; [ ] = remark or other dose.

How did CCS(=O)(=O)N1CCCCN2[C@H](CO)[C@H](c3ccc(-c4ccc(C(=O)N(C)C)cc4)cc3)[C@H]2C1 do in these assays?
BL2 CD40 inh: inactive

Results for N#C[C@H]1[C@H](c2ccccc2-c2ccc(F)cc2)[C@@H](CO)N1C(=O)NC1CCCCC1 ?
BL2 CD40 inh: inactive

How did COc1ccccc1-c1ccc(C2[C@H]3CNC[C@@H]2N3Cc2nccs2)cc1 (some centres undefined) do in these assays?
BL2 CD40 inh: inactive

How did COCc1cc(=O)[nH]c(Nc2nc3ccccc3o2)n1 do in these assays?
BL2 CD40 inh: inactive

Results for CN1C(=O)c2cc(NC(=O)C3CCCCC3)ccc2OC[C@@H]2O[C@H](CC(=O)NC3CCCC3)CC[C@@H]21 ?
BL2 CD40 inh: inactive

What do the screens show for `O=C(C[C@@H]1C[C@H]2c3cc(NS(=O)(=O)c4ccc(F)cc4)ccc3O[C@H]2[C@H](CO)O1)N1CCc2ccccc2C1`?
BL2 CD40 inh: inactive

Results for N#C[C@@H]1[C@@H](c2ccccc2C2=CCCC2)[C@H](CO)N1C(=O)NC1CCCCC1 ?
BL2 CD40 inh: inactive

How did C[C@H]1CN(C)C(=O)Cc2ccccc2O[C@@H]1CN(C)C do in these assays?
BL2 CD40 inh: inactive

Results for Cc1ccc(S(=O)(=O)Nc2ccc3c(c2)CC(=O)N([C@H](C)CO)C[C@H](C)[C@@H](CN(C)S(=O)(=O)c2ccccc2)O3)cc1 ?
BL2 CD40 inh: inactive

What do the screens show for `CC(C)N1C(=O)/C(=C\c2nc3ccccc3c(=O)[nH]2)c2ccccc21`?
BL2 CD40 inh: 32.6

Results for C[C@H](CO)N1C[C@H](C)[C@@H](CN(C)Cc2ccc(Cl)c(Cl)c2)OCCCC[C@H](C)Oc2ccc(NS(=O)(=O)c3cccs3)cc2C1=O ?
BL2 CD40 inh: 51[25 µM]

What do the screens show for `N#C[C@@H]1[C@@H](c2ccccc2-c2ccc(F)cc2)[C@H](CO)N1C(=O)NC1CCCCC1`?
BL2 CD40 inh: 59[25 µM]

What do the screens show for `CC(=O)N1[C@H](CO)[C@@H]2c3ccccc3N(C(=O)c3ccc(F)cc3)C[C@@H]21`?
BL2 CD40 inh: inactive

What do the screens show for `C[C@H]1CCCCO[C@@H](CN(C)Cc2ccncc2)[C@@H](C)CN([C@@H](C)CO)C(=O)c2cc(NS(=O)(=O)c3ccc(Cl)cc3)ccc2O1`?
BL2 CD40 inh: inactive

What do the screens show for `CCCNC(=O)N1[C@H](CO)[C@H](c2ccccc2)[C@H]1CNC(=O)c1cccc(F)c1`?
BL2 CD40 inh: inactive

Results for O=C(c1cccc(F)c1)N1C[C@@H]2[C@H](c3ccccc31)[C@@H](CO)N2C(=O)C1CC1 ?
BL2 CD40 inh: inactive

How did N#Cc1cccc(-c2ccc3c(c2)[C@H]2[C@H](CCN2C(=O)CN2CCOCC2)[C@@H](CO)N3)c1 do in these assays?
BL2 CD40 inh: inactive

Results for O=C(Nc1ccccc1F)N1C[C@@H]2N[C@H](C1)C2c1ccc(/C=C/c2ccccc2)cc1 (some centres undefined) ?
BL2 CD40 inh: 53

How did Cc1sc2ncnc(SCC#N)c2c1C do in these assays?
BL2 CD40 inh: inactive

Results for O=C(Cc1ccccn1)N[C@H]1CC[C@H](CCNS(=O)(=O)c2cccc(F)c2)O[C@H]1CO ?
BL2 CD40 inh: inactive

Results for Cc1nonc1C(=O)N/N=C/c1ccc([N+](=O)[O-])o1 ?
BL2 CD40 inh: inactive

How did COc1ccc(NC(=O)Nc2cccc3c2O[C@@H](CN(C)C(=O)NC2CCCCC2)[C@@H](C)CN([C@H](C)CO)C3=O)cc1 do in these assays?
BL2 CD40 inh: inactive

What do the screens show for `CCOC(=O)CN(c1ccccn1)S(=O)(=O)c1ccccc1`?
BL2 CD40 inh: inactive

What do the screens show for `N#C[C@H]1[C@H](c2ccc(C#Cc3ccccc3F)cc2)[C@@H](CO)N1C(=O)C1CC1`?
BL2 CD40 inh: 50[25 µM]

Results for CC(C)NC(=O)N(C)C[C@@H]1Oc2ccc(N(C)C)cc2CC(=O)N(C)C[C@@H]1C ?
BL2 CD40 inh: inactive

What do the screens show for `O=[N+]([O-])c1ccc(CS(=O)c2ccccc2)cc1` (centres undefined)?
BL2 CD40 inh: inactive

Results for c1cc2nncn2nc1N1CCCC1 ?
BL2 CD40 inh: inactive

How did CCC(=O)Nc1ccc2c(c1)OC[C@@H](C)N(Cc1ccccc1)C[C@H](C)[C@H](OC)CN(C)C2=O do in these assays?
BL2 CD40 inh: inactive

How did CCOC(=O)c1cc2c(ccn2C)n1Cc1ccc(Cl)cc1 do in these assays?
BL2 CD40 inh: inactive

How did COc1ccc(C(=O)Nc2ccc(C(=O)OCC(=O)c3ccccc3)cc2)cc1 do in these assays?
BL2 CD40 inh: inactive

What do the screens show for `CC(=O)NCCc1ccc(O)cc1`?
BL2 CD40 inh: inactive

Results for COc1ccc(C(=O)COC(=O)c2cccs2)cc1 ?
BL2 CD40 inh: 81

Results for COc1ccc(CN(C)C[C@H]2OCCCC[C@H](C)Oc3ccc(NS(=O)(=O)c4ccc(Cl)cc4)cc3C(=O)N([C@H](C)CO)C[C@H]2C)cc1 ?
BL2 CD40 inh: 63

Results for CCCNC(=O)C[C@H]1CC[C@@H]2[C@H](COc3ccc(NC(=O)NCCC)cc3C(=O)N2C)O1 ?
BL2 CD40 inh: inactive
